Screening data (PubChem)
Shown are actives, neighbours in structure and some others; about 12% of the full set was active somewhere.
Sfp inh – Sfp phosphopantetheinyl transferase inhibition. Q9F4F7. Biochemical Sfp PPTase activity, qHTS. Potency, µM, most hits filed as inhibitors. hit rate 3.5% among 310,000;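 further: the enzyme is Sfp with the accession as filed and its product quenches rhodamine fluorescence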
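Buffer: 50 mM Hepes-Na pH 7.6, 10 mM MgCl2, 0.01% Nonidet P-40, 0.01% BSA. Enzyme 15 nM, pre-exposed to compound 15 min; substrates then added and fluorescence change tracked over 30 min.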
ALDH1A1 block – inhibitors of human aldehyde dehydrogenase 1A1. Purified ALDH1A1, NADH fluorescence, propionaldehyde substrate. hit rate 7.3% among 220,000. AID 1030. Potency, µM (titrated, usually from 75.3 µM), actives largely listed as inhibitors. P00352; active means well fitted inhibition curve with a large enough effect, not every such curve was filed as active; inconclusive means small, poorly fitted or top-dose-only effect, or another doubt; inactive means no such curve, though single readings can be large or run the other way
RORg inh – blocks mouse ROR gamma transcriptional activity. P51450. Drosophila S2 Gal4-RORgamma UAS-luciferase reporter, 20 h. Potency, µM (titrated, usually from 53.6 µM), actives largely listed as inhibitors. hit rate 5.4% among 310,000. AID 2551; further: nearly all actives have a fitted effect of over 60% in size
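Stable Schneider cell line, Gal4 DNA-binding domain fused to ROR gamma, UAS-luciferase. Cmpd 1 hr RT → CuSO4 700 uM final → 20 hr RT → luciferase reagent 10 min → luminescence.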
PLK1 PBD block – inhibitors of human PLK1 polo-box domain binding; Plk1 PBD binding of FITC phosphopeptide, fluorescence polarization; Potency, µM, usual class: inhibitors; hit rate 2.8% among 360,000; AID 720504; further: series mostly up to about 57 µM; nearly all actives have a fitted effect of over 65% in size
Target sequence (P53350 whole entry, looked up, the tested form may be a part): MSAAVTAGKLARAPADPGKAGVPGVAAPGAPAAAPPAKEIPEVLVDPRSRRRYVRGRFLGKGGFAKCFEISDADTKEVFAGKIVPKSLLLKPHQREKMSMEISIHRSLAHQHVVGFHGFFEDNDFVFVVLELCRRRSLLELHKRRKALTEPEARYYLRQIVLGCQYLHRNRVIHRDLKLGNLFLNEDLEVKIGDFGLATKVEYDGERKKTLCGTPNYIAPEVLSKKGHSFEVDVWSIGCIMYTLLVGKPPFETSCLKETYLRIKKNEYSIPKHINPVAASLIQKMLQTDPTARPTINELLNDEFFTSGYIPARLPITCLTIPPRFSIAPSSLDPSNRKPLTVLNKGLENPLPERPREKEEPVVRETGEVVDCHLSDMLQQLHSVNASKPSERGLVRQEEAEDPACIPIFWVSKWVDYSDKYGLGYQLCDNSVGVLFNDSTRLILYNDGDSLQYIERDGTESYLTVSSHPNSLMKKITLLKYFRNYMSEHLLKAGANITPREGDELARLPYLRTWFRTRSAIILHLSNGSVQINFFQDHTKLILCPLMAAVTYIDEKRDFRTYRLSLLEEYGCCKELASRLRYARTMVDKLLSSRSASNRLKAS
VP16 counter – inhibits Gal4-VP16 luciferase reporter, ROR gamma counter-screen. hit rate 3.5% among 310,000. Potency, µM (highest dose often 53.6 µM), usual class: inhibitors. AID 2546. Drosophila S2 Gal4-VP16 UAS-luciferase, luminescence, 20 h;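 further: Gal4-VP16 expression switched on by copper sulfate through the metallothionein promoter; nearly all actives have a fitted effect of over 50% in size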
Hits are given with their value; [ ] = dose if it differs, or a comment. Unless noted, the call rests on the fitted dose curve; in most records, active means well fitted curve in the direction sought with a large enough effect; inconclusive means small, poorly fitted or top-dose-only effect, or another doubt; inactive means no such curve, though single readings can be large; an effect the other way counts as inactive or inconclusive.

What do the screens show for `COc1ccc(NC(=O)c2sc(=O)n(Cc3ccc4ccccc4c3)c2C)cc1OC`?
PLK1 PBD block: inactive

Results for Cc1ccc(C)c(N2CCN(C(=O)c3ccc(CSc4nc5ccncc5[nH]4)cc3)CC2)c1 ?
Sfp inh: inactive; ALDH1A1 block: inconclusive; RORg inh: inconclusive; PLK1 PBD block: inactive; VP16 counter: inactive

How did O=C(COC(=O)Cc1ccc(Cl)cc1)NCc1ccc(Cl)cc1 do in these assays?
PLK1 PBD block: inactive

How did O=C(N/N=C/c1ccc(-c2ccccc2Cl)o1)c1ccccc1 do in these assays?
Sfp inh: inactive; ALDH1A1 block: inconclusive; RORg inh: 3.55µM; PLK1 PBD block: inactive; VP16 counter: 7.94µM

Results for CCOC(=O)c1sc(NC(=O)c2cc(-c3ccccc3)nc3ccccc23)c(C#N)c1C ?
Sfp inh: 39.8µM; ALDH1A1 block: 3.16µM; RORg inh: inconclusive; PLK1 PBD block: 2.99µM; VP16 counter: inconclusive

How did C=CCn1c2ccccc2c2nnc(SCN3C(=O)c4ccccc4C3=O)nc21 do in these assays?
Sfp inh: inactive; ALDH1A1 block: 28µM; RORg inh: inactive; PLK1 PBD block: inactive; VP16 counter: inactive

How did COc1ccc(CNC(=O)COC(=O)CO/N=C(\C)c2ccc3c(c2)OCO3)cc1 do in these assays?
PLK1 PBD block: inactive

Results for CCCCCC(=O)Nc1sc(C)c(C)c1C#N ?
Sfp inh: 79µM; ALDH1A1 block: 10µM; RORg inh: inactive; PLK1 PBD block: 11µM; VP16 counter: inactive

What do the screens show for `Cc1nc2c(C(=O)N3CCCC3)cnn2c(C)c1Cc1c(F)cccc1Cl`?
Sfp inh: inactive; ALDH1A1 block: inconclusive; RORg inh: inactive; PLK1 PBD block: inactive; VP16 counter: inactive

How did Cc1ccc(C)c(NC(=S)c2ccccn2)c1 do in these assays?
Sfp inh: inactive; ALDH1A1 block: inconclusive; RORg inh: 0.32µM; PLK1 PBD block: 24µM; VP16 counter: 1.3µM

What do the screens show for `O=S(=O)(Nc1ccc(-n2cccc2)cc1)c1ccc(F)cc1`?
Sfp inh: inactive; ALDH1A1 block: 10µM; RORg inh: inactive; PLK1 PBD block: inactive; VP16 counter: inactive

What do the screens show for `O=C(c1cccnc1)N1CCN(Cc2ccc3ccccc3c2)CC1`?
Sfp inh: inactive; RORg inh: inactive; PLK1 PBD block: inactive; VP16 counter: inactive

Results for C=CCOc1ccc(C2c3c(oc4ccccc4c3=O)C(=O)N2CCCN2CCOCC2)cc1 (configuration not stated) ?
Sfp inh: inactive; ALDH1A1 block: 17.8µM; RORg inh: inactive; PLK1 PBD block: inconclusive; VP16 counter: inactive

What do the screens show for `O=C(O)c1ccc(S(=O)(=O)c2ccc([N+](=O)[O-])cc2[N+](=O)[O-])cc1`?
Sfp inh: 79µM; RORg inh: inactive; PLK1 PBD block: 8.4µM; VP16 counter: inconclusive

Results for Cc1ccc(-c2oc3ccccc3c(=O)c2OCC(=O)O)cc1 ?
Sfp inh: inactive; ALDH1A1 block: inconclusive; RORg inh: inactive; PLK1 PBD block: inactive; VP16 counter: inactive

Results for COc1ccc(CNC(=O)Cc2cccs2)cc1 ?
Sfp inh: inactive; PLK1 PBD block: inactive

How did CCOC(=O)CCN1C(=O)[C@H]2[C@H]3[C@H](O)[C@H](O)C/C(=N/OCc4ccccc4)[C@H]3CC[C@@H]2C1=O do in these assays?
Sfp inh: inactive; ALDH1A1 block: inactive[13.5 µM]; RORg inh: inactive[10 µM]; VP16 counter: inactive[10 µM]

What do the screens show for `[N-]=[N+]=CC(=O)c1ccnc(C(=O)C=[N+]=[N-])c1`?
Sfp inh: inactive; ALDH1A1 block: inconclusive; RORg inh: inactive; PLK1 PBD block: 27µM; VP16 counter: inactive

How did Cc1ccc(S(=O)(=O)NC(=O)C2(C)CCN2C(=O)c2ccc(C(F)(F)F)nc2C)cc1 (configuration not stated) do in these assays?
PLK1 PBD block: inactive

What do the screens show for `CC(=O)N1CCN=C1SCc1ccccc1`?
Sfp inh: inactive; ALDH1A1 block: inconclusive; RORg inh: inactive; PLK1 PBD block: inactive; VP16 counter: inactive

What do the screens show for `Cc1cc(Br)ccc1NC(=O)CNC(=O)CNc1cccc([N+](=O)[O-])c1`?
PLK1 PBD block: inactive

What do the screens show for `CCOCCC(=O)Nc1ccc2c(c1)c(=O)n(C)n2CC=C(C)C`?
PLK1 PBD block: inactive

How did c1ccc(OCCSc2nnnn2-c2ccccc2)cc1 do in these assays?
Sfp inh: inactive; ALDH1A1 block: 22µM; RORg inh: inactive; PLK1 PBD block: inactive; VP16 counter: inactive

Results for CCC(C)[C@H]1CNC(=S)N1CCc1cccc2ccccc12 (some centres not stated) ?
Sfp inh: inactive; RORg inh: 2.5µM; PLK1 PBD block: inactive; VP16 counter: 4.5µM

What do the screens show for `O=C(NCc1ccncc1)c1ccc(Br)o1`?
Sfp inh: inactive; ALDH1A1 block: 3.5µM; RORg inh: inactive; PLK1 PBD block: inactive; VP16 counter: inactive

How did O=C(CNc1ccc2c(c1)OCO2)N/N=C\c1cn(Cc2ccccc2)c2ccccc12 do in these assays?
Sfp inh: inactive; ALDH1A1 block: 4.5µM; RORg inh: 13µM; PLK1 PBD block: inactive; VP16 counter: inconclusive

How did C(=C\c1ccccc1)/CSc1nnc(-c2ccccn2)n1Cc1ccco1 do in these assays?
Sfp inh: 32µM; ALDH1A1 block: inactive; RORg inh: inactive[0.365 µM]; PLK1 PBD block: inactive

What do the screens show for `O=C(CSc1nnc(-c2ccc(F)cc2)o1)N1CCN(C(=O)c2ccco2)CC1`?
Sfp inh: inactive; ALDH1A1 block: inactive; RORg inh: inactive; PLK1 PBD block: inactive; VP16 counter: inactive

How did CCCNC(=O)C1(C)CCCN(C(=O)c2ccccc2F)C1 (configuration not stated) do in these assays?
PLK1 PBD block: inactive

How did CN1C(=O)C(=C2CCCCCC2)SC1=S do in these assays?
Sfp inh: 56µM; ALDH1A1 block: inconclusive; RORg inh: inconclusive; PLK1 PBD block: inactive; VP16 counter: inactive

What do the screens show for `COc1ccc(NC(=O)/C=C/c2cc(Br)ccc2OC)cc1`?
Sfp inh: inactive; ALDH1A1 block: inactive; RORg inh: inconclusive; PLK1 PBD block: inactive; VP16 counter: inactive

How did O=[N+]([O-])/C(C(Cl)=C(Cl)Cl)=C(/NC1CC1)Sc1ccccc1 do in these assays?
Sfp inh: inactive; ALDH1A1 block: 18µM; RORg inh: inactive; PLK1 PBD block: inconclusive; VP16 counter: inactive

Results for O=C(c1ccc(Cl)cc1Cl)N1CCc2ccccc21 ?
Sfp inh: inactive; RORg inh: inactive; PLK1 PBD block: inactive; VP16 counter: inactive

How did O=C(C[C@@H]1C=C[C@@H](NC(=O)c2cccnc2)[C@@H](CO)O1)NCc1ccncn1 do in these assays?
PLK1 PBD block: inactive

How did CCc1nnc(NC(=O)c2ccc(Cl)nc2)s1 do in these assays?
Sfp inh: inactive; ALDH1A1 block: inactive; RORg inh: inconclusive; PLK1 PBD block: inactive; VP16 counter: inactive

What do the screens show for `O=C(/C=C/c1ccco1)c1cccnc1`?
Sfp inh: 50µM; RORg inh: inactive; PLK1 PBD block: inactive; VP16 counter: inactive

Results for CCCCN(C(=O)Cc1cccs1)c1nnc(-c2cccnc2)s1 ?
Sfp inh: inactive; ALDH1A1 block: 18µM; RORg inh: inconclusive; PLK1 PBD block: inactive; VP16 counter: inactive
